Source: PubChem BioAssay
Hits are enriched below; roughly 7.2% of the tested compounds scored in any of these assays.
LASV entry inh – blocks Lassa virus binding to or entry into cells. 300,000 compounds, 1.2% hits. Potency, µM (series often up to 37.9 µM), inactives show at the top dose activity change, negative = inhibition, most hits filed as inhibitors. Lassa virus pseudotype entry inhibition, cell reporter; calls by dose curve; tested in HEK293 cells; note: nearly all actives have a fitted effect of over 50% in size
RE007 growth inh – less growth of the S. pombe RE007 Vpr strain; Potency, µM (doses to about 92.2 µM), without a hit: at the highest dose activity change, negative = less growth, most hits filed as inhibitors; AID 651644; 360,000 compounds, 0.21% hits; S. pombe RE007 Vpr strain, BacTiter-Glo ATP luminescence, 24 h; active = well fitted falling curve with a large enough effect; inconclusive = small, poorly fitted or top-dose-only effect; inactive = no such curve, though single readings can be large or run the other way; note: nearly all actives have a fitted effect of over 50% in size
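Fission yeast strain RE007, carrying one chromosomally integrated HIV-1 vpr copy, was seeded at OD 0.01 in PMG+AL medium with 23 nL pinned compound. After 24 h at 30 °C and 99% humidity, viability was read by BacTiter-Glo luminescence.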
Sm TGR inh – inhibitors of Schistosoma mansoni thioredoxin glutathione reductase | Q962Y6 | purified TGR, DTNB reduction, TNB absorbance 405 nm | Potency, µM (top dose mostly 114 µM), inactives show at the highest dose activity change, negative = inhibition, hits mostly inhibitors | 360,000 compounds, 3% hits | AID 485364; note: nearly all actives have a fitted effect of over 60% in size
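Kinetic colorimetric format: TGR-catalysed, NADPH-driven DTNB reduction monitored via TNB absorbance. Enzyme dispensed at 20 nM; compound exposure 15 min at room temperature before reaction start.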
FMDV inh – antivirals against foot and mouth disease virus. FMDV antiviral cell-based qHTS. Potency, µM (series often up to 57.9 µM), without a hit: at the top dose activity change, negative = inhibition, usual class: inhibitors. 410,000 compounds, 1.2% hits. AID 1159524; calls by dose curve; tested in HEK293T cells; note: read-out not given here; nearly all actives have a fitted effect of over 45% in size
HCV inh – blocks hepatitis C virus. Huh7.5.1 HCVcc-Cre infection, luciferase reporter, 44 h. Potency, µM (top dose mostly 41.8 µM), inactives show at the top dose activity change, negative = inhibition, most hits filed as inhibitors. 340,000 compounds, 3.4% hits
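1,000 cells/well; 4 h culture; + compound; + HCVcc-Cre (~0.5 moi); 44 h; luciferase substrate, RT 15 min; read 15 sec.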
MARV entry inh – Marburg virus entry inhibition; Potency, µM (doses to about 37.8 µM), inactives show at the highest dose activity change, negative = inhibition, usual class: inhibitors; Marburg virus pseudotyped entry inhibition, cell reporter; 300,000 compounds, 1.8% hits; AID 540276; calls by dose curve; tested in HEK293 cells
* hit, by the source's call; u = inconclusive; x = not tested or not shown; [ ] = remark or other dose. Unless noted, calls come from the whole dose curve; as a rule, active = well fitted curve in the direction sought with a large enough effect; inconclusive = small, poorly fitted or top-dose-only effect, or another doubt; inactive = no such curve, though single readings can be large; an effect the other way counts as inactive or inconclusive. % is set by controls: 0 for no effect and ±100 for the full control effect; potency is the fitted concentration of half-maximal effect.

SMILES | LASV entry inh | RE007 growth inh | Sm TGR inh | FMDV inh | HCV inh | MARV entry inh
COc1ccc(NC(=O)c2ccco2)cc1NC(=O)c1ccc(C)c(C)c1 | u | x | 4.8% | 4.5% | x | -16.2%[46.1 µM]
COc1cccc(NC(=O)CSc2cc(C)c3ccccc3n2)c1 | u | x | -1.9% | u | x | u
COc1ccc2c(c1)-c1nc(-n3ncc(C(=O)N(C)CCO)c3C3CC3)ncc1CC2 | x | x | x | 35.3% | x | x
O=C(O)CCCCCNS(=O)(=O)/C=C/c1ccccc1 | 2.7% | -3.5% | x | -3.7% | 17.8% | -16.4%[46.1 µM]
COC(=O)c1ccc(C(NC(=O)OCc2ccccc2)/C(F)=C/[C@@H](C)C(=O)NCc2ccc(OC)c(OC)c2)cc1 (stereo partly specified) | 14.6µM* | -5.4% | -2.8% | u | 2.2% | u
CC1CCCN(S(=O)(=O)c2ccc(NC(=O)CNC3CCCC3)cc2)C1 (stereo unspecified) | -0.8% | -9.8% | -1.4% | 4.4% | -10.9% | u
O=[N+]([O-])c1cccc(NC(=S)NCCc2ccccc2)c1 | -5.1% | 7.4% | -25.3% | u | 12.6µM* | u
Cc1ccc(C2c3[nH]c4ccccc4c3CCN2C(=O)CSc2ccccc2)cc1 (stereo unspecified) | 10µM* | x | 2.0% | -4.7% | x | x
Cc1ccccc1CN1C(=O)c2ccccc2Sc2ccc(C(=O)NC3CCCC3)cc21 | -23.0%[46.1 µM] | x | -7.3% | -4.2% | x | x
CCOc1cc(/C=C(\C#N)C(=O)Nc2ccc(C)cc2)ccc1OCc1cc(=O)n2nc(CC)sc2n1 | -24.6%[46.1 µM] | x | -9.1% | -11.8% | x | -7.6%[46.1 µM]
CCCCS(=O)(=O)c1oc(-c2cccs2)nc1S(=O)(=O)c1ccc(F)cc1 | u | x | 1.58µM* | 31.6µM* | x | u
Cc1ccc(Oc2nc3c(c(=O)n(Cc4ccccc4F)c(=O)n3C)n2C)cc1 | -9.5% | -14.3% | 7.5% | 20µM* | -11.4% | u
CCc1ccc(CN(C)C(=O)CCc2nc3ccccc3n(-c3ccc(OC)cc3)c2=O)cc1 | 14.1µM* | 5.0% | 3.5% | u | u | 10µM*
N#Cc1cn(-c2ccccc2)nc1-c1ccco1 | 19.4% | 1.0%[3.69 µM] | 44.7µM* | 18.5% | -2.3% | u
COc1ccc(C2CC(=O)C3=C(C2)NC(C)=C(C#N)C3c2ccc(N(C)C)cc2)cc1 (stereo unspecified) | 12.6µM* | 0.7% | -0.9% | -14.2% | 12.6% | u
O=C(NC1=C(Nc2ccc(Cl)cc2)C(=O)c2ccccc2C1=O)c1ccccc1 | u | u | 6.31µM* | -16.9% | u | u
O=C(NCc1ccco1)C1CCN(c2nc3ccccc3n2Cc2ccccc2F)CC1 | x | 14.3% | 44.7µM* | -28.1% | -3.9% | 2.8%
NC1(C#Cc2ccc3oc(=O)c(-n4cc(-c5ccsc5)nn4)cc3c2)CCCCC1 | x | -1.0% | 56.2µM* | -21.1% | u | x
CC1Cc2ccccc2N1S(=O)(=O)c1cccc(C(=O)NCc2ccncc2)c1 (stereo unspecified) | -20.4% | -10.4% | 5.7% | -29.7% | u | 7.94µM*
O=C(NCc1nc2ccccc2n1Cc1ccccc1Cl)c1ccccc1 | -1.7%[46.1 µM] | x | 6.4% | -8.3% | x | u
CCOC(=O)c1cc2occc2n1CC(=O)Nc1ccc(OC)cc1OC | -1.1% | 4.9% | 20µM* | x | -7.3% | -16.4%
COc1ccc2oc(C(=O)N(C)Cc3ccc4c(c3)OCCO4)c(C)c2c1 | 9.3% | 11.6% | 0.3% | 17.0% | 12.2% | 20.4%
CCOc1ccccc1NC(=O)COc1coc(CN2CCc3ccccc3C2)cc1=O | -20.7% | -6.5% | -1.0% | u | u | -9.2%
CC1=CC2C(=O)c3cccc(O)c3C(=O)C2C(O)=C1 (stereo unspecified) | x | x | x | 3.4% | x | x
Clc1ccc(-c2noc3ncnc(N4CCCCC4)c23)cc1 | -2.1%[46.1 µM] | x | -6.1% | -28.0% | x | 11.7%[46.1 µM]
SMILES | LASV entry inh | RE007 growth inh | Sm TGR inh | FMDV inh | HCV inh | MARV entry inh
O=C(CN1CCN(Cc2ccccc2Cl)C1=O)NCc1ccccc1Cl | 9.8%[46.1 µM] | x | 5.01µM* | 34.0% | x | -13.5%[46.1 µM]
CCOc1ccc(CNC(=O)C2CCN(S(=O)(=O)c3cn(C)cn3)CC2)cc1OC | 3.4%[46.1 µM] | x | 0.5% | -2.7% | x | x
COc1ccc(-c2cc(C(F)(F)F)n3nc(C)c(-c4ccccc4)c3n2)cc1OC | -10.1%[46.1 µM] | x | 3.8% | -14.9% | x | -1.3%[46.1 µM]
CC[N@+]1(C)CCC[C@H](OC(=O)C(O)(c2ccccc2)c2ccccc2)C1 | x | x | x | x | x | 8.8%
S=C(Nc1ccccc1Cl)NC1CCN(Cc2ccccc2)CC1 | -17.3% | 6.9% | -13.0% | 0.0% | u | u
O=C(Cn1cc(SCc2ccc(Cl)cc2)c2ccccc21)N1CCCC1 | 10.8%[46.1 µM] | x | -0.5% | 1.8% | x | x
Cn1c(CSc2nc3ccccc3n2C)nc2ccccc21 | 10.6% | 18.8% | 12.2% | 16.5% | 8.8% | u
CN(C)c1ncc2nc(-c3ccc(F)cc3)c(=O)n(CCC#N)c2n1 | x | x | x | -3.6% | x | x
C=C(CCN1C=C(C(=O)OCC)C(c2ccccc2)NC1=O)c1ccc(Cl)cc1 (stereo unspecified) | x | x | x | x | x | 14.3%[14.2 µM]
Cc1ccc(NC(=O)CSc2nnc(-c3cnccn3)n2Cc2ccco2)cc1 | -10.0% | 1.9% | 44.7µM* | 22.4% | -21.6% | u
Cn1cnc([N+](=O)[O-])c1Oc1ccccc1 | -7.1% | 3.8% | 35.5µM* | u | u | u
O=C(CNC(=O)c1ccc(F)cc1)N/N=C/c1cc(Br)ccc1OC(=O)/C=C/c1ccco1 | x | 0.1% | 0.0% | -7.2% | 10µM* | x
Cc1cc(Cl)c(S(N)(=O)=O)cc1OCC(=O)NC1CCCCC1 | 14.1% | 16.1% | -4.2% | 2.1% | 18.9% | u
Oc1c(C(c2ccc(F)cc2)N2CCCC2)sc2nc(-c3ccco3)nn12 (stereo unspecified) | u | x | -7.3% | 27.8% | x | x
Cc1ccccc1/C=C/C(=O)c1ccc([N+](=O)[O-])o1 | x | 8.91µM* | 2µM* | 22.4µM* | u | x
Cc1ccc(-n2nnnc2C(Cl)(Cl)c2nnnn2-c2ccc(C)cc2)cc1 | u | 2.4% | 17.8µM* | u | -11.4% | u
CCOc1cc(/C=N/NC(=O)c2cccc([N+](=O)[O-])c2)ccc1OS(=O)(=O)c1ccccc1 | u | -11.4% | -19.5% | -16.4% | 8.91µM* | u
CSc1ncc(/C=C2/C(=O)NC(=O)N(c3ccc(Cl)cc3)C2=O)cn1 | 26.3%[46.1 µM] | -15.2% | 5.62µM* | -4.9% | 25.9% | 1.1%[46.1 µM]
COCCNC(=S)N(CCc1c(C)[nH]c2ccc(F)cc12)Cc1ccc(C)cc1 | u | -5.8% | 0.2% | -6.3% | 14.1µM* | u
COc1cc2c(cc1NC(=O)CSc1ccc(C)cc1)oc1ccccc12 | 1.7% | -4.0% | 0.1% | 0.0% | 10µM* | u
